Measurements published in PubChem BioAssay AID2384 (Southern Research Specialized Biocontainment Screening …, 2010).
Among all 2,300 compounds or so, about 1,100 (48%) were called active. The rule behind the calls is not given here. The set was probably picked from earlier hits. The list shows a part of the results. Results with a measured potency or affinity are listed apart.

Experiment: S. typhi counter-screen signal inhibition – fluorescence, 4 h, counter-screen for PhoP regulon inhibitor project, dose response (AID 2384)
Details: S. typhi GFP reporter counter-screen; series mostly up to 150 µM

| Structure (SMILES) | inhibition |
| --- | --- |
| O=C(Nc1ccncc1)c1cc(-c2ccccn2)nc2ccccc12 | inactive |
| CC(C)[C@H](NC(=O)c1ccccc1Cl)C(=O)Nc1nc(-c2ccccn2)cs1 | inactive |
| Cn1cc(S(=O)(=O)Nc2ccc(OC(F)(F)F)cc2)c(=O)n(C)c1=O | inactive |
| CC(C)NC(=O)CN1CCN(Cc2nc(C(c3ccccc3)c3ccccc3)no2)CC1 | inactive |
| CCN1CCN(C(=O)Cc2coc3cc(C)cc(C)c23)CC1 | inactive |
| COc1c(C(=O)N2CCCC2)ccc2ccccc12 | inactive |
| CCN1CCN(C(=O)/C=C/c2cccc(Cl)c2)CC1 | inactive |
| O=C(O)c1cc2cc(F)ccc2[nH]1 | inactive |
| COc1ccc2c(C(=O)CCl)c[nH]c2c1 | inactive |
| Cc1c(Cl)cccc1NC(=O)C1CCN(S(C)(=O)=O)CC1 | inactive |
| COCc1ccc(C(=O)Nc2ccc(C(=O)O)cc2)o1 | inactive |
| COc1cccc(OC)c1C(=O)Nc1ccc(N2CCN(S(C)(=O)=O)CC2)cc1 | inactive |
| CCOC(=O)Cc1[nH]nc2c1C(c1ccoc1)C(C#N)=C(N)O2 (centres undefined) | inactive |
| O=C1c2ccccc2C(=O)C1(CO)c1ccc(OC(F)F)cc1 | inactive |
| O=c1c2ccccc2nc(-c2cccc(Cl)c2)n1O | inactive |
| COc1ccc(C(=O)O/N=C2\C(=O)N(C)c3ccccc32)cc1 | inactive |
| Cc1nc(SCC(=O)N2c3ccccc3Sc3ccccc32)n[nH]1 | inactive |
| CC(=O)NCCn1c(SCc2ccccc2C)nc2ccccc2c1=O | inactive |
| Cc1ccn2cc(C(=O)Nc3nnc(C)s3)nc2c1 | inactive |
| Cc1cccc(N/N=C/c2ccc(O)c(O)c2O)c1 | inactive |
| O=C(NCCO)C(=O)c1c(-c2ccc(Cl)cc2)cc2ccccn12 | inactive |
| CC(C)c1ccc(C2C(C#N)=C(N)Oc3c2oc(CO)cc3=O)cc1 (centres undefined) | inactive |
| O=C(NC(=C(Cl)Cl)S(=O)(=O)c1ccc(Cl)cc1)c1ccccc1 | inactive |

| Structure (SMILES) | inhibition |
| --- | --- |
| CCN(CC)CCNC(=O)c1cccc(NC(=O)C(=O)c2cc(Br)ccc2NC(C)=O)c1 | inactive |
| COc1ccc(NS(=O)(=O)c2cccc(NC(=O)c3ccccn3)c2)cc1 | inactive |
| O=C(CCl)Nc1nccs1 | inactive |
| Nc1ccc(S(=O)(=O)Nc2nccs2)cc1 | inactive |
| O=C(NCc1cccnc1)c1ccc(Cl)cc1[N+](=O)[O-] | inactive |
| CCCN1C(=O)c2ccc(C(=O)Nc3nccs3)cc2C1=O | inactive |
| O=C(Nc1ccccc1)Nc1cccc(Cl)c1 | inactive |
| O=C(NCc1ccco1)c1ccc2c(c1)N(Cc1ccccc1)CCS2 | inactive |
| CN1C(=O)/C(=C/c2cccc(Cl)c2)Sc2ccc(C(=O)N3CCCC3)cc21 | inactive |
| O=C(COC(=O)/C=C/c1cccc(C(F)(F)F)c1)NCc1ccccc1 | inactive |
| CCC(=O)Nc1nc(C)c(C(=O)N2CCCCC2)s1 | inactive |
| O=C1c2ccccc2C(=O)N1CCC(c1ccccc1)c1ccco1 (centres undefined) | inactive |
| CCc1ccccc1NC(=O)c1onc(C)c1Cl | inactive |
| CC1(C)CC(=O)C2=C(C1)N(c1ccc(F)cc1)C(=O)CC2c1ccsc1 (centres undefined) | inactive |
| CCc1cc(CNC(=O)C2CCC(=O)N(Cc3cccc(F)c3)C2)on1 (centres undefined) | inactive |
| Fc1ccccc1CSc1ccc(-c2ccco2)nn1 | inactive |
| COc1cccc(NC(=O)CSc2nncn2-c2ccccn2)c1 | inactive |
| CCN1CCN(c2nc3ccccc3nc2C(C#N)S(=O)(=O)c2ccc(C)cc2)CC1 (centres undefined) | inactive |
| CCCCn1c(NCc2ccccc2NS(=O)(=O)c2ccc(C)cc2)nc2ccccc21 | inactive |
| Cc1cccc(S(=O)(=O)c2c(N)n(/N=C/c3ccccc3)c3nc4ccccc4nc23)c1 | inactive |
| N#CCCn1c2ccccc2c2nc3ccccc3nc21 | inactive |
| CCCN(CCC)c1nc(C)cc(C(C#N)c2nc3ccccc3o2)n1 (centres undefined) | inactive |
| CS(=O)(=O)c1cnc2c(-c3ccsc3)cnn2c1N | inactive |

| Structure (SMILES) | inhibition |
| --- | --- |
| CS(=O)(=O)c1cnc2c(-c3ccc(F)cc3)cnn2c1N | inactive |
| Cc1ccc(OCC(O)Cn2c(N)nc3c2c(=O)n(C)c(=O)n3C)cc1 (centres undefined) | inactive |
| C=C(C)Cn1c(-c2ccc(OC)cc2)nc2ccccc21 | inactive |
| CC(C)Cc1nc(N2CCOCC2)c(C#N)c2c1COC(C)(C)C2 | inactive |
| C1CCC(n2nnnc2CN2CCN(C3CCCC3)CC2)CC1 | inactive |
| CCCCC(=O)Nc1ccc(F)c(Cl)c1 | inactive |
| CCN(CC)C(=O)C(=O)c1cn(CC(=O)N2CCc3ccccc3C2)c2ccccc12 | inactive |
| Cc1ccccc1-c1ncc(CN2CCN(C3CCCC3)C(CCO)C2)cn1 (centres undefined) | inactive |
| COc1cccc(/C=C/C(=O)c2cccc([N+](=O)[O-])c2)c1OC | inactive |
| O=C(On1c(-c2ccccc2)nc2ccccc2c1=O)c1ccco1 | inactive |
| COC(=O)c1cn(C(=O)c2ccco2)c2ccccc12 | inactive |
| COc1ccc(N(C(=O)c2cccnc2)S(=O)(=O)c2cccc([N+](=O)[O-])c2)cc1 | inactive |
| COC(=O)c1ccc(OC(=O)c2cccnc2)cc1 | inactive |
| CCNC(=O)c1ccc(C2SCC(=O)N2CCc2ccccc2)cc1 (centres undefined) | inactive |
| COc1ccc(C[C@H]2CN3C(=NC[C@H]3Cc3ccccc3)N2CCNC(=O)c2ccc(C)c(Br)c2)cc1 | inactive |
| COc1ccc2c(C(=O)CN(C)C3CCCCC3)c[nH]c2c1 | inactive |
| Cc1ccc(NC(=O)CCNC(=O)c2ccccc2)cc1F | inactive |
| CCN1CCN(CC(=O)Nc2ccc(C)c(Br)c2)CC1 | inactive |
| O=C(CSCc1ccccc1)Nc1cccc(C(=O)Nc2ccc(C(=O)O)cc2)c1 | inactive |
| Cc1ccnc(NC(=O)CCC(=O)N(CC(=O)NC2CCCCC2)C2CCCC2)c1 | inactive |
| CS(=O)(=O)N(CCc1ccccc1)CC(=O)Nc1ccc2c(c1)OCO2 | inactive |
| CN1C2=CC=CC=CC2=[N+](C)C12C=CC(=[N+]([O-])[O-])C=C2[N+](=O)[O-] (centres undefined) | inactive |
| Cc1cccc(/C(N)=N/OC(=O)N2CCOCC2)c1 | inactive |

| Structure (SMILES) | inhibition |
| --- | --- |
| Cc1ccn2cc(-c3ccc4c(c3)NC(=O)CO4)nc2c1 | inactive |
| CC(C)n1cnnc1SCC(=O)Nc1ccc(Br)cc1F | inactive |
| N#Cc1ccc(-c2ccc(OCC(=O)NCCCN3CCCC3=O)cc2)cc1 | inactive |
| C1=C(CCNc2ncnc3c2[nH]c2ccccc23)CCCC1 | inactive |
| COc1ccc(-n2ncc3c(NCc4ccccn4)ncnc32)cc1 | inactive |
| Cc1ccc(-c2[nH]ncc2/C=N/n2c(C)nc3ccccc3c2=O)cc1 | inactive |
| Cc1ccc(/C=N/n2c(C)nc3ccccc3c2=O)s1 | inactive |
| O=C(C[n+]1cc(-c2ccccc2)n2c1CCC2)c1cccs1 | inactive |
| CCOC(=O)Cc1csc(NC(=O)c2ccc(S(=O)(=O)N3CCCC3)cc2)n1 | inactive |
| O=C(/C=C/c1ccc(O)cc1)c1ccccc1 | inactive |
| COc1cccc(C2=NO[C@@H]3C(=O)N(Cc4ccccc4)C(=O)[C@H]23)c1OC | inactive |
| CCc1nnc(NS(=O)(=O)c2ccc(NC(=S)NC(=O)/C=C/c3ccc([N+](=O)[O-])cc3)cc2)s1 | inactive |
| Cc1cc2ncn(/N=C/c3ccc([N+](=O)[O-])o3)c2cc1C | inactive |
| Cc1ccc2[nH]c(C(=O)O)c(NC(=O)CN3CCN(c4cccc(C)c4C)CC3)c2c1 | inactive |
| Cc1ccc(C(C(=O)NCCc2ccccc2)N(C(=O)c2csnn2)C2CC2)o1 (centres undefined) | inactive |
| [O-][n+]1c2ccccc2cc2ccccc21 | inactive |
| Cc1ccc(S(=O)(=O)NCC(=O)OCN2C(=O)c3ccccc3C2=O)cc1 | inactive |
| CCCOc1ccc(N2C(=O)C3C(C(C)C)NC4(C(=O)c5ccccc5C4=O)C3C2=O)cc1 (centres undefined) | inactive |
| COc1ccc(-c2csc(N)n2)cc1F | inactive |
| CNC(=O)Nc1cccc(C(F)(F)F)c1 | inactive |
| Cc1nc2ccc(NC(=O)c3cccc(C(F)(F)F)c3)cc2o1 | inactive |
| O=C(CNC(=O)Cn1ccc2ccccc2c1=O)NCCCN1CCCCCC1 | inactive |
| Cc1cc(C)cc(NC(=O)C(Sc2nnc(C)c(=O)[nH]2)c2ccccc2)c1 (centres undefined) | inactive |

| Structure (SMILES) | inhibition |
| --- | --- |
| CCCC1C(c2ccc(OC)cc2)C(C#N)(C#N)C2(C#N)CC1(N)NC2=O (centres undefined) | inactive |
| O=C(Nc1ccc(Br)cc1)N1CCCCC1 | inactive |
| CCNC(=S)N1CCN(CC)CC1 | inactive |
| Cn1c(=O)c(=O)n(C)c2cc(S(=O)(=O)N3CCc4ccccc43)ccc21 | inactive |
| CN1Cc2ccccc2N(CC(=O)NCc2ccccc2)C1=O | inactive |
| Cc1cc(Cl)ccc1OCCCC(=O)N1CCCc2ccccc21 | inactive |
| O=C1NC(=S)S/C1=C1\Sc2ccccc2N1CCCS(=O)(=O)O | inactive |
| Cc1cc(NC(=O)CSc2nnc(-c3cccnc3)n2N)no1 | inactive |
| O=C1N/C(=C/c2ccc(N3CCOCC3)cc2)C(=O)N1Cc1ccc(F)cc1 | inactive |
| O=C(O)CC/C(=C\c1ccccc1[N+](=O)[O-])c1nc2ccccc2s1 | inactive |
| O=C(OCc1nc2ccccc2s1)c1ccco1 | inactive |
| CCOc1ccc(-c2nc(N)ncc2-c2ccccc2)c(O)c1 | inactive |
| CCOc1ccc(NC(N)=O)cc1 | inactive |
| C/C(=N\Nc1ccc(C)c(Cl)c1)c1cccnc1 | inactive |
| CCOC(=O)c1ccc(NC(=O)C2CCC(CNc3c(N4CCOCC4)c(=O)c3=O)CC2)cc1 (centres undefined) | inactive |
| Cc1nnc(SCC(=O)N(C(C)C)C(C)C)[nH]c1=O | inactive |
| CCc1nc(SCC(=O)Nc2ccc(N(C)C)cc2)c2ccccc2n1 | inactive |
| C#CCOC(=O)c1ccccc1C(=O)OCC#C | inactive |
| O=C(NCCCNc1ccnc2cc(Cl)ccc12)c1ccccc1F | inactive |
| COc1ccc(NC(=O)Cn2cnc3c(cnn3C(C)(C)C)c2=O)cc1OC | inactive |
| Cc1nc2cc(C(=O)N3CCC4(CC3)OCCO4)ccc2n1-c1cccc(F)c1 | inactive |
| COC(=O)c1ccc(NC(=O)CO/N=C2\CCCc3nonc32)cc1 | inactive |
